From PubChem BioAssay
Only some compounds are listed: those with a hit (about 0.93% of all), similar ones and a draw of the others.
TexasRed fluor: Texas Red fluorescence interference in TRb-SRC2 counter-screen; 0.29% of 280,000 active; TRb/SRC2 Texas Red total fluorescence interference; Potency, µM (titrated, usually from 106 µM); AID 1479; active = well fitted curve in either direction with a large enough effect; inconclusive = small, poorly fitted or top-dose-only effect
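Human TRb ligand-binding domain at 0.6 uM with 20 nM Texas Red SRC2 peptide in Tris buffer containing 1 uM T3 and 5% DMSO, incubated with compound 5 h at ambient temperature. Total fluorescence (555/632 nm) calculated as parallel + 2 × perpendicular.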
TRb-SRC2 inh: inhibitors of human thyroid hormone receptor beta-SRC2 interaction; P10828; TRbeta-SRC2 peptide binding, fluorescence polarization; receptor liganded with 1 µM T3; Potency, µM (highest dose often 106 µM), usual class: inhibitors; 0.065% of 280,000 active; active = well fitted inhibition curve with a large enough effect; inconclusive = small, poorly fitted or top-dose-only effect, or effect the other way; note: nearly all actives have a fitted effect of over 50% in size
Target sequence (P10828 whole entry, looked up): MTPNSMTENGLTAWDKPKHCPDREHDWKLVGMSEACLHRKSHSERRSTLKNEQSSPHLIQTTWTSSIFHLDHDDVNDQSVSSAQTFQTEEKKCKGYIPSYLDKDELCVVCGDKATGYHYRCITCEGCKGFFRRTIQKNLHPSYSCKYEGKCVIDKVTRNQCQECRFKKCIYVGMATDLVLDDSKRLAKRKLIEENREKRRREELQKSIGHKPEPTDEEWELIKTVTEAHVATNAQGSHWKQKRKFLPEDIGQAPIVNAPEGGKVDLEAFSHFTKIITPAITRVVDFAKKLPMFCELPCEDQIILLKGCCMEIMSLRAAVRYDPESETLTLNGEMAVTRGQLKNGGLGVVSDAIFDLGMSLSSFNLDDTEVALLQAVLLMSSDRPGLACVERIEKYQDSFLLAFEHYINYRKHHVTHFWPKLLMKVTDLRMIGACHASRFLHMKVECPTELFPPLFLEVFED
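Polarization signal, normalized between peptide-alone and full complex controls, measured compound effects on T3-liganded human TRb LBD (0.6 uM) binding 20 nM Texas Red SRC2 peptide after 5 hr.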
RGS12 GoLoco inh: inhibitors of human Gai1-RGS12 GoLoco interaction (red fluorophore) | P63096 | Gai1:RGS12 GoLoco peptide FP, rhodamine, 10 min | Potency, µM (top dose mostly 61.6 µM), usual class: inhibitors | 0.44% of 230,000 active | AID 880; active = well fitted inhibition curve with a large enough effect, not every such curve was filed as active; inactive = no such curve, though single readings can be large or run the other way; note: nearly all actives have a fitted effect of over 30% in size
FBPA coupling cs: inhibits coupling enzyme system, counter-screen for aldolase hits; 0.67% of 290,000 active; coupling enzyme system counterscreen, AmpLite Red fluorescence; activity change, negative = inhibition, % at 58.2 µM, hits read low; in the data active = activity change below about -30%
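Counterscreen lacking aldolase: glyceraldehyde-3-phosphate coupling-enzyme reagent preincubated 10 min at RT with compound (at 57.5 uM final), then substrate/coupling system with AmpLite Red added; fluorescence read at 525/598 nm after 20 min RT.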
Hits are given with their value; 0 = inactive; ? = inconclusive; - = no result given; ! = a repeat was not active; [ ] = dose if it differs, or a comment.

SMILES | TexasRed fluor | TRb-SRC2 inh | RGS12 GoLoco inh | FBPA coupling cs
O=C1CCCC(=NCc2ccco2)C1 | 0 | 0 | 0 | 0
Cc1ccc(CNC(=O)Cc2coc3cc(C)cc(C)c23)cc1 | 4.5µM[quencher] | ? | - | -
CN(C)/C=C1\SC(=S)N(c2ccc(Br)cc2)C1=O | 32µM[fluorescent] | ? | 0 | 0
Cc1cc(C)c(NC(=O)CSc2nc3nc(C)cc(C)n3n2)c(C)c1 | 20µM[quencher] | 0 | - | -
CCCCCCCCCCOCC(O)CN (configuration not stated) | 0 | 0 | - | -
COc1ccccc1C(=O)Nc1c[nH]c(=O)[nH]c1=O | - | - | - | 0
COc1ccc(NC(=S)Nc2ccc3nccnc3c2)cc1 | 0 | 0 | 0 | -38
Cc1cn2c(=O)cc(COc3ccc(NC(=O)COc4ccccc4)cc3)nc2s1 | 0 | 0 | - | -
COc1ccc(N2CCN(C(CNC(=O)C(=O)NCc3ccc(C)cc3)c3cccnc3)CC2)cc1 (configuration not stated) | 0 | 0 | - | -
O=C(CNS(=O)(=O)c1ccc2ccccc2c1)OCC(=O)c1ccc(Br)s1 | 0 | 0 | 0 | 0
COc1cccc(N2CCN(C(=O)Cn3c(-c4cccs4)cc4ccccc43)CC2)c1 | 40µM[quencher] | ? | - | -
O=[N+]([O-])c1c(Nc2cccc(O)c2)cc(Cl)c2nonc12 | - | - | - | 0
COc1cccc(CNS(=O)(=O)c2ccc(S(=O)(=O)N3CCCC3)cc2)c1 | 0 | 0 | 0 | -53
Cc1cccc2cc(C#N)c(NCCNS(=O)(=O)c3ccccc3)nc12 | 0 | 0 | 0 | 0
O=C1C(O)=C(O)C(=O)C(O)=C1O | 0 | 0 | 25.1µM | 0
CC1CN(C2=Nc3cccc4cccc2c34)CC(C)O1 (configuration not stated) | 0 | 0 | 0 | -46.4
COC(=O)c1nn(-c2ccc(OC)cc2)c(=O)c2c(N)sc(C)c12 | 0 | 0 | 0 | -52
COCCn1c(=O)cnc2cnc(N3CCN(C)CC3)nc21 | - | - | 0 | 0
COC(=O)c1ccc2c(=O)n(CCCCCC(=O)NCc3ccc(OC)cc3)c(=O)[nH]c2c1 | 0 | 0 | - | -
Cn1c(=O)c(=O)n(C)c2cc(S(=O)(=O)Nc3ccc(Cl)c(C(F)(F)F)c3)ccc21 | 0 | 0 | - | -
O=C(CCOc1ccccc1)Nc1cccc([N+](=O)[O-])c1 | 0 | 0 | 0 | 0
CCNC(=S)Nc1cc(OCC)c(N2CCOCC2)cc1OCC | 0 | 0 | 0 | 0
C=CCn1c(O)c(CN2CCN(Cc3ccccc3)CC2)c(C)c(C#N)c1=O | 0 | 0 | 0 | -42
Cc1ccc(N=Cc2ccc[nH]2)c(O)c1 | 0 | 0 | 0 | -34
CC(=O)C1=C(C)OC(N)=C(C#N)C1c1cccnc1 (configuration not stated) | 0 | 0 | 0 | -33.4
SMILES | TexasRed fluor | TRb-SRC2 inh | RGS12 GoLoco inh | FBPA coupling cs
CC(=O)NC1=C(N(C)C2CCS(=O)(=O)C2)C(=O)c2ccccc2C1=O (configuration not stated) | 0 | 0 | 0 | -70.5
O=C(NCc1ccccc1)C(=O)NCC(c1ccco1)S(=O)(=O)c1ccccc1 (configuration not stated) | 0 | 0 | - | -
Cc1ccc(C)c(NC(=O)CSc2nc(=O)n(Cc3ccccn3)c3c2CCC3)c1 | 0 | 0 | - | -
CN(C)c1nc(=NCc2ccco2)ss1 | 0 | 0 | 0 | -56
CCN(CC)c1cc2c(cc1F)c(=O)c(S(=O)(=O)c1ccccc1)cn2Cc1ccccc1 | 0 | 0 | - | -
CCSc1ncc(Cl)c(C(=O)Nc2nc3ccc(S(C)(=O)=O)cc3s2)n1 | 35µM[quencher] | 0 | - | -
O=C(NCc1ccc(F)cc1)c1nnc(Cc2cccc(F)c2)o1 | ? | 0 | - | -
COc1cc(O)c2c(c1)OC(C)(C)CC2=O | 0 | 0 | 0 | 0
CCN1C(=O)c2ccccc2Sc2ccc(NC(=O)Nc3cccc([N+](=O)[O-])c3C)cc21 | 0.0005µM[quencher] | 0 | - | -
Cc1ccc(CNC(=O)C(=O)NCC(c2cccnc2)N2CCN(c3ccc(F)cc3)CC2)cc1 (configuration not stated) | 0 | 0 | - | -
COC(=O)NC(c1ccccc1)C(C(=O)OC)C(=O)OC (configuration not stated) | 0[11.2 µM] | 0[11.2 µM] | - | -31
O=c1ccn(-c2cccc(C(F)(F)F)c2)nc1-c1ccn(-c2ccccc2)n1 | 0 | 0 | 0 | -38
CCOc1cc(N2CCOCC2)c(OCC)cc1NS(=O)(=O)c1ccc(Cl)s1 | 0 | 0 | 0 | -44.8
Cc1cc[n+](C2=C([O-])c3ccccc3C(=O)/C2=N\S(=O)(=O)c2cccs2)cc1C | 0 | 0 | 0 | -63
CC(=O)N1CCn2c3c(c(=O)c4cc(C)ccc42)CCC31 (configuration not stated) | 0 | ? | 0 | -42
CC(C(=O)N1CCCCC1)N1C(=O)c2ccccc2C1=O (configuration not stated) | 0 | 0 | 0 | 0
C=CCN1C=C2C(=O)C(C)(OC(=O)CCC(=O)OC)C(=O)C(Br)=C2C=C1c1ccc(OC)cc1 (configuration not stated) | 0[11.2 µM] | 0[11.2 µM] | 0[14.2 µM] | -41!
CC(=O)O[C@H]1C[C@@H]2CCC3C(CC[C@@]4(C)[C@H]3C[C@H]([N+]3(C)CCCCC3)[C@@H]4OC(C)=O)[C@@]2(C)C[C@@H]1[N+]1(C)CCCCC1 (some centres not stated) | 0 | 0 | 0 | -
COc1ccc(NC(=O)c2ccco2)cc1N | 0 | 0 | 0 | -41
Cl[Si](Cl)(Cl)c1ccccc1 | 0 | 0 | - | -
CCCOC1(C(F)(F)F)NC(=O)N(c2ccc(Cl)cc2)C1=O (configuration not stated) | 0 | 0 | - | -
CCN(CC)c1ccc(NC(=O)COC(=O)COc2ccccc2[N+](=O)[O-])cc1 | 0 | 0 | 0 | 0
O=C1NC(=S)S/C1=C/c1ccc(N2CCOCC2)o1 | 0 | 0 | 0 | -51.1
CC(C)OC(=O)CN1C(=O)S/C(=C/c2ccc(N3CCCCC3)o2)C1=O | 0 | 0 | 0 | -37.8
CCCCCCCC/C=C\CCCCCCCCCCCCC | 0 | 0 | - | -
SMILES | TexasRed fluor | TRb-SRC2 inh | RGS12 GoLoco inh | FBPA coupling cs
Cc1cccc2cc(C#N)c(NCCNC(=O)COc3ccccc3)nc12 | 0 | 0 | 0 | -35
CN(C)c1nc(N)nc(/C(C#N)=C/C2CC3C=CC2C3)n1 (configuration not stated) | 0 | 0 | 0 | -33
COc1ccc(CNC(=O)c2cnc3sc(N4CCOCC4)nn3c2=O)cc1 | 501µM[quencher] | 0 | - | -
COc1cccc(C(=O)NCc2cn3cccc(C)c3n2)c1 | 0 | 0 | - | -
CCn1c(C)c(C2=CCN(S(=O)(=O)c3ccc(C)cc3)CC2)c2ccccc21 | 0 | 0 | 0 | 0
COC(=O)c1ccccc1NC(=O)c1nc(-c2ccc(Cl)cc2)n2c1CCCCC2 | 20µM[quencher] | 0 | - | -
OCCNC(=S)Nc1ccc2nsnc2c1 | 0 | 0 | 0 | -47
CCOC(=O)Cc1ccc(NC(=O)N2CC(CC)Oc3ccccc32)cc1 (configuration not stated) | 0 | 0 | - | -
COc1ccc(N2CCN(S(=O)(=O)CCNC(=O)c3ccc(OC(C)C)cc3)CC2)cc1 | 0 | 0 | - | -
O=C(NCCO)Nc1ccc2nsnc2c1 | 0 | 0 | 0 | 0
Cc1cc(C)c(-c2cc([C@H](C)O/N=C3/[C@H]4OC4[C@@H](O)[C@H]4[C@H]3CCn3c(=O)n(-c5ccccc5)c(=O)n34)on2)c(C)c1 (some centres not stated) | ? | 0[11.2 µM] | - | 0
O=C1c2ccccc2C(=O)c2c1ccc1c(=O)n(C3CCCCC3)[nH]c21 | 0 | 0 | 0 | 0
CC1(C)[C@@H](C=C(Cl)Cl)[C@@H]1C(=O)OCc1cccc(Oc2ccccc2)c1 | 0 | 0 | - | -
COc1cc(NCCCCCCCN)c2ncccc2c1 | 0 | 0 | 0 | -37
CC(=O)c1ccc(NC(=O)c2ccc3nc(-c4ccco4)c(-c4ccco4)nc3c2)cc1 | ? | 0 | 0 | -30.2
